Holding throughout (assay): DAPPL (digital affinity profiling via proximity ligation, sequencing); 10 mM Tris-HCl pH 7.5, 50 mM NaCl, 1 mM DTT, 4% glycerol, room temperature, 30 min; GST-TFs on glutathione beads, 16-mer random dsDNA library, 0.1% formaldehyde crosslink after washing; high values mean tight binding
One test concerns the target T1, FLI1 (Homo sapiens, UniProt Q01543 1-452).
T1 sequence: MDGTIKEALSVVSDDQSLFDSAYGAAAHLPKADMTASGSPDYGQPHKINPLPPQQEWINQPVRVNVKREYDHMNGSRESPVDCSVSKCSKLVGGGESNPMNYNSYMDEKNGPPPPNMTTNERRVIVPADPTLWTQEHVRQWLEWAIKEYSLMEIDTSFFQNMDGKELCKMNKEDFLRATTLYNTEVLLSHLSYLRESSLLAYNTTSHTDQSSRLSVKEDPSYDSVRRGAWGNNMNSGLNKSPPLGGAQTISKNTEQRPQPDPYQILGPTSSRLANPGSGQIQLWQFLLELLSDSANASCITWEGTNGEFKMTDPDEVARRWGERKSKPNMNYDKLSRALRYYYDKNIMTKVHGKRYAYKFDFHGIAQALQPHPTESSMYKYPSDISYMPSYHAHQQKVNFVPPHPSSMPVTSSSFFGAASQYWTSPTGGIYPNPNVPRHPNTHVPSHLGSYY
The conditions noted are these: protein: recombinant; tags: N-terminal GST; dsDNA, one strand shown. The method in brief:
(§1)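 Binding signal is each hexamer's read frequency for a factor divided by its frequency in the tag-only sample. The factors were GST-fused human transcription factors from yeast, captured on glutathione beads, DNA-barcoded and pooled with that sample. Pools were incubated with 200 nmole of a random double-stranded 16-mer DNA library in Tris/NaCl/DTT/glycerol buffer at room temperature for 30 min, then washed, crosslinked with 0.1% formaldehyde, proximity-ligated with BsaI/T4 ligase (1 h, 37 °C), PCR-amplified and sequenced on an Illumina NextSeq500.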

Another test addresses T2, ELK1 (Homo sapiens, UniProt P19419 1-428).
T2 sequence: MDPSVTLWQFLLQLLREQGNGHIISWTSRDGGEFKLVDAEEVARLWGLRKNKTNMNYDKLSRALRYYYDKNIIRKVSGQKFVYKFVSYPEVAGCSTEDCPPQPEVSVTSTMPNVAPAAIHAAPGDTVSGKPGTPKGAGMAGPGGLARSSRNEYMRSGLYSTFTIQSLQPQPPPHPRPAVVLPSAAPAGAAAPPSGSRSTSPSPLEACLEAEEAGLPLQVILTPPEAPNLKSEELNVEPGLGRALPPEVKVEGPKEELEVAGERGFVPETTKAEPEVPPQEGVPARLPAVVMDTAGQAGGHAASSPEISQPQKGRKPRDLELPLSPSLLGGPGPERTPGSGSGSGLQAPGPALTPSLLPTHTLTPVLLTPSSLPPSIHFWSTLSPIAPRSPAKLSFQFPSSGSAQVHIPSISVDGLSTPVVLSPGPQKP
To be noted: protein: recombinant; tags: N-terminal GST; dsDNA, one strand shown. A digest of the protocol: as §1

A further test addresses T3, GABPA (Homo sapiens, UniProt Q06546 1-454).
T3 sequence: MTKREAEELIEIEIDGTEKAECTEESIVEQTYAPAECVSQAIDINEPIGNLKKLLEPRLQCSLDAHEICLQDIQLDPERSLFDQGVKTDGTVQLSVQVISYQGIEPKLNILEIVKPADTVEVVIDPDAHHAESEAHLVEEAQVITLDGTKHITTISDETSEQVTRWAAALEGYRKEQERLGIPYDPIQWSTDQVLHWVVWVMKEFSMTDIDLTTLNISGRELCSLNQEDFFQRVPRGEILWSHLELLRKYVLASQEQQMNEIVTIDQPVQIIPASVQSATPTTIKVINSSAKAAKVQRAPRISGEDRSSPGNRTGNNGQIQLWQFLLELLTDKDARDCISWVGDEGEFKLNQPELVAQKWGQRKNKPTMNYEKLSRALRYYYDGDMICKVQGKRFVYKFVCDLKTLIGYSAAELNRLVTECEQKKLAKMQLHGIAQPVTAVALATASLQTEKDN
The conditions noted are these: protein: recombinant; tags: N-terminal GST; dsDNA, one strand shown. The method in brief:
as §1

Another test deals with T4, ERG (Homo sapiens, UniProt P11308 1-479).
T4 sequence: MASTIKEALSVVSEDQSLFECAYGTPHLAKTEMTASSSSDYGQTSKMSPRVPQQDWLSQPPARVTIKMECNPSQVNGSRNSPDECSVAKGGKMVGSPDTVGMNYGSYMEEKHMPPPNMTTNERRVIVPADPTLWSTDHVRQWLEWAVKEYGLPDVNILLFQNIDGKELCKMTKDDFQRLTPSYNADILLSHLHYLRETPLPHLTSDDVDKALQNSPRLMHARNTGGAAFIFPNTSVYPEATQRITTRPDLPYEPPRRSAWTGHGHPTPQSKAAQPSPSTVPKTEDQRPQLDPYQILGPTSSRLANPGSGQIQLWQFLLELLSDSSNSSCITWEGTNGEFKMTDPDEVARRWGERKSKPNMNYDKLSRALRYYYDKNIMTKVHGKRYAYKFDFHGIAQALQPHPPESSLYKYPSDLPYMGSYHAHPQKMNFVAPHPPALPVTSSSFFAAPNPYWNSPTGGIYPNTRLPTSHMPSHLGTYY
The conditions noted are these: protein: recombinant; tags: N-terminal GST; dsDNA, one strand shown. A digest of the protocol:
as §1

The target in a further test is ELF1 (Homo sapiens, UniProt P32519 1-619). To be noted: protein: recombinant; tags: N-terminal GST; dsDNA, one strand shown. The method in brief: as §1
In another test the target is T5, EHF (Homo sapiens, UniProt Q9NZC4 1-300).
T5 sequence: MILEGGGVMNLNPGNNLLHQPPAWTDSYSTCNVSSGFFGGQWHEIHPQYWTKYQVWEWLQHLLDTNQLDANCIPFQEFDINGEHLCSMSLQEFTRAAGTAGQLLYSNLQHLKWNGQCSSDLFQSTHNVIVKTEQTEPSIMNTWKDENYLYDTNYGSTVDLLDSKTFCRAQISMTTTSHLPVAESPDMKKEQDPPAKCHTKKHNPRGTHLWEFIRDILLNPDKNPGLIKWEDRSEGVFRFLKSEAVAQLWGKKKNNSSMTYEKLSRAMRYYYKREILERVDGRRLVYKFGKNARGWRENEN
The conditions noted are these: protein: recombinant; tags: N-terminal GST; dsDNA, one strand shown. The method in brief: as §1

A further test addresses SPI1 (Homo sapiens, UniProt P17947 1-270). The conditions noted are these: protein: recombinant; tags: N-terminal GST; dsDNA, one strand shown. The method in brief:
as §1

The target of another test is SPIB (Homo sapiens, UniProt Q01892 1-262). The conditions noted are these: protein: recombinant; tags: N-terminal GST; dsDNA, one strand shown. A digest of the protocol:
as §1

The next test addresses T6, ELK3 (Homo sapiens, UniProt P41970 1-407).
T6 sequence: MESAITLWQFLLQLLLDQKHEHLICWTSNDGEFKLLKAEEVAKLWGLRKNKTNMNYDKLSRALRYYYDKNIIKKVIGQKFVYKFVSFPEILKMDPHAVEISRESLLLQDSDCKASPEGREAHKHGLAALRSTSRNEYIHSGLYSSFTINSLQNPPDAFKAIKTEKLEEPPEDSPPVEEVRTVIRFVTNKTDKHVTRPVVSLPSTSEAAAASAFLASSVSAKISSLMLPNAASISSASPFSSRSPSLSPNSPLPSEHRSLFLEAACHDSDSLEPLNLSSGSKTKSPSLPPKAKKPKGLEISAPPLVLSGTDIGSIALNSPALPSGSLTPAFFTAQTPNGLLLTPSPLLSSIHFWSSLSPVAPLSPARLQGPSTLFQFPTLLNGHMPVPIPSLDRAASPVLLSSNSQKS
The conditions noted are these: protein: recombinant; tags: N-terminal GST; dsDNA, one strand shown. A digest of the protocol:
as §1

For a further test, the target named is T7, FEV (Homo sapiens, UniProt Q99581 1-238).
T7 sequence: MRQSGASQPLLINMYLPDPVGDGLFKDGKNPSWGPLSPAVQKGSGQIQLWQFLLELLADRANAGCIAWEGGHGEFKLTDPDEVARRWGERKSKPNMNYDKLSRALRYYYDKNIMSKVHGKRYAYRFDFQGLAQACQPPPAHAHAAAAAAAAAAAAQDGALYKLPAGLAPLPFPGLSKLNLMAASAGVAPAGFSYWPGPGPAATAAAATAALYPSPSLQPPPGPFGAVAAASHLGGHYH
The conditions noted are these: protein: recombinant; tags: N-terminal GST; dsDNA, one strand shown. The method in brief: as §1

In a further test the target is ETV5 (Homo sapiens, UniProt P41161 1-510). The conditions noted are these: protein: recombinant; tags: N-terminal GST; dsDNA, one strand shown. A digest of the protocol: as §1
For a further test, the target named is HSF1 (Homo sapiens, UniProt Q00613 1-529). The conditions noted are these: protein: recombinant; tags: N-terminal GST; chain copies: 3; dsDNA, one strand shown. The method in brief:
as §1

The target in the next test is T8, SPIC (Homo sapiens, UniProt Q8N5J4 1-248).
T8 sequence: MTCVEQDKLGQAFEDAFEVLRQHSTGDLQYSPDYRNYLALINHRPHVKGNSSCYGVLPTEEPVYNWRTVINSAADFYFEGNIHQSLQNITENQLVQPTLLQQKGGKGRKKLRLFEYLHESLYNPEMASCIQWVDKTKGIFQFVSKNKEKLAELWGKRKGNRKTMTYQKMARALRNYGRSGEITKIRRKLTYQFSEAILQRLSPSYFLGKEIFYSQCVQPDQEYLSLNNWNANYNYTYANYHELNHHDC
To be noted: protein: recombinant; tags: N-terminal GST; dsDNA, one strand shown. The method in brief: as §1

In a further test the target is ELF4 (Homo sapiens, UniProt Q99607 1-663). To be noted: protein: recombinant; tags: N-terminal GST; dsDNA, one strand shown. A digest of the protocol: as §1
The next test concerns the target T9, ELK4 (Homo sapiens, UniProt P28324-2 1-405).
T9 sequence: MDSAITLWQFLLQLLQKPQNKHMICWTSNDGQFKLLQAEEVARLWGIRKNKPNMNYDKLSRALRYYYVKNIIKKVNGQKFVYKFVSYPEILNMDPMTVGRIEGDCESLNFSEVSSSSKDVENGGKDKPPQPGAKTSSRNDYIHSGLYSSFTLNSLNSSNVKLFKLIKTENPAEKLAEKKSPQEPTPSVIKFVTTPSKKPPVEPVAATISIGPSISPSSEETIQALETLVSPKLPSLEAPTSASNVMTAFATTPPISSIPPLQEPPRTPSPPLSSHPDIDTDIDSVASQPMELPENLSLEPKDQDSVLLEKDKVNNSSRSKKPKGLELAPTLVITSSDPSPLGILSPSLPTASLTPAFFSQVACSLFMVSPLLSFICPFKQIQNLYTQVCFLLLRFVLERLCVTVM
To be noted: protein: recombinant; tags: N-terminal GST; dsDNA, one strand shown. A digest of the protocol: as §1

For the next test, the target named is T10, ETV2 (Homo sapiens, UniProt O00321 1-342).
T10 sequence: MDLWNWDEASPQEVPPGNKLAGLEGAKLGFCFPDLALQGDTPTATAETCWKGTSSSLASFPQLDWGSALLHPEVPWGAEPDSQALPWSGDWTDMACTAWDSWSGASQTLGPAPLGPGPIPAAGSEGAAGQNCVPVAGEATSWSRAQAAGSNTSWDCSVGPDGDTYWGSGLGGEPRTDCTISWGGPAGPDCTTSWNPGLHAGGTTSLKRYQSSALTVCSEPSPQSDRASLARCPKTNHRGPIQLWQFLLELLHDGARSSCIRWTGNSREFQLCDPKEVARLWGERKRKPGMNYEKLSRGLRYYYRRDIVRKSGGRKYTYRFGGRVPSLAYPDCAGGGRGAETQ
To be noted: protein: recombinant; tags: N-terminal GST; dsDNA, one strand shown. A digest of the protocol:
as §1

The next test has as its target T11, ELF3 (Homo sapiens, UniProt P78545 1-371).
T11 sequence: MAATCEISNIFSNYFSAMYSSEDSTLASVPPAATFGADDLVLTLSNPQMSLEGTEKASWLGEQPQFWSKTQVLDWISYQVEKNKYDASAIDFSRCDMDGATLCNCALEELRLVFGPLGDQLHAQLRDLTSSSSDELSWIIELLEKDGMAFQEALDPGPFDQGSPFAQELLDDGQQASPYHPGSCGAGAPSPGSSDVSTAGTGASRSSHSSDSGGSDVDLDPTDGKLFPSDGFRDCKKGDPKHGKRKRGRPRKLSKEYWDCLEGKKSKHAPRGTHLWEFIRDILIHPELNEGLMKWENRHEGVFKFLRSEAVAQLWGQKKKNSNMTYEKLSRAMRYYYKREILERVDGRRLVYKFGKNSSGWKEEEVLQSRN
To be noted: protein: recombinant; tags: N-terminal GST; dsDNA, one strand shown. A digest of the protocol:
as §1

A further test deals with CRX (Homo sapiens, UniProt O43186 1-299). To be noted: protein: recombinant; tags: N-terminal GST; dsDNA, one strand shown. The method in brief: as §1
The target in the next test is ETV1 (Homo sapiens, UniProt P50549 1-477). The conditions noted are these: protein: recombinant; tags: N-terminal GST; dsDNA, one strand shown. A digest of the protocol:
as §1

Sequence of ETV1 (P50549 whole entry): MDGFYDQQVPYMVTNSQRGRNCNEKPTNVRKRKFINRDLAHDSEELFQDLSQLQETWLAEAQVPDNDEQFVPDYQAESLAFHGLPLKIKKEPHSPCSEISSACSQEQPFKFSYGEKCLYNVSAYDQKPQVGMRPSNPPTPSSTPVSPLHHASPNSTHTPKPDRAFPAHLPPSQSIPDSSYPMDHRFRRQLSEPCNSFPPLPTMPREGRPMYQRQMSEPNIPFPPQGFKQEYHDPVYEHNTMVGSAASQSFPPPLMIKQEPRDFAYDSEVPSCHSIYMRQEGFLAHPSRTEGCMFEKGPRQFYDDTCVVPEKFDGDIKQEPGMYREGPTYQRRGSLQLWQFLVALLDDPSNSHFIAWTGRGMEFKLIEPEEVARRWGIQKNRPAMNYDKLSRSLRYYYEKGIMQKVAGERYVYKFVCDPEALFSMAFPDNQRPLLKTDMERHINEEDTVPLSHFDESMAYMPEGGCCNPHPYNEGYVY
Sequence of ELF1 (P32519 whole entry): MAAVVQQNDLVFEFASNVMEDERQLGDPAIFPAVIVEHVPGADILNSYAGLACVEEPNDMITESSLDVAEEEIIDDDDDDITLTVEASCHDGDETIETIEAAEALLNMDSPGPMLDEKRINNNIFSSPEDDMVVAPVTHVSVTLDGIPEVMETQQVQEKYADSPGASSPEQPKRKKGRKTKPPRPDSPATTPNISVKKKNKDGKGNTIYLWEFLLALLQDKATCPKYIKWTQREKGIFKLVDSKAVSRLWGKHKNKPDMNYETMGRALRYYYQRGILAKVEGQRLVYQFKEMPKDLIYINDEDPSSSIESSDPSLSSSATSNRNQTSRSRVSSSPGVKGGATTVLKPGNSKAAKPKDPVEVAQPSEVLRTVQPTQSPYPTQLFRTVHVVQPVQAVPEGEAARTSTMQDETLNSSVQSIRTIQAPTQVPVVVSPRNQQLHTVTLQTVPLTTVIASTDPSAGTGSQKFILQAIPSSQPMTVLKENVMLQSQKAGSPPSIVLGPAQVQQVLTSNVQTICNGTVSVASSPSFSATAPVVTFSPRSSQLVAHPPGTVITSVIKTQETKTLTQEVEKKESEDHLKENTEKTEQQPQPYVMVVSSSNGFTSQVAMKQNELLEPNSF
Sequence of ELF4 (Q99607 whole entry): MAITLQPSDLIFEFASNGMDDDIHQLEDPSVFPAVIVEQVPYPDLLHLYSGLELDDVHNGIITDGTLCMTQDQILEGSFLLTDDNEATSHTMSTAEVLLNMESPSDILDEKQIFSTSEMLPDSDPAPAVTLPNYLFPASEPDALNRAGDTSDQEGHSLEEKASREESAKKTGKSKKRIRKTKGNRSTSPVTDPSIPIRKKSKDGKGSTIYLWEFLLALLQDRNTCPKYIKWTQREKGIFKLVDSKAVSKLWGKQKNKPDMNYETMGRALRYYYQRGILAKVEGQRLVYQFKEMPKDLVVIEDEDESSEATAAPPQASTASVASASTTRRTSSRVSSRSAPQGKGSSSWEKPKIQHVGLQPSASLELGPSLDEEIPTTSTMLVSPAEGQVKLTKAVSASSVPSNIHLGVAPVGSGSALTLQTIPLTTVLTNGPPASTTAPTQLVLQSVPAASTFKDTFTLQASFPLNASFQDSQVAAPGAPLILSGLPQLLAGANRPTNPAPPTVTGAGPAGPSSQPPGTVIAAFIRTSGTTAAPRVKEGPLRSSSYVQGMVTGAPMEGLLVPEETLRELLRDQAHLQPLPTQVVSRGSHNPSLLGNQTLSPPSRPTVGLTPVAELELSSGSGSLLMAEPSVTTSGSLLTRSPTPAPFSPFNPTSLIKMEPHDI
Sequence of SPIB (Q01892 whole entry): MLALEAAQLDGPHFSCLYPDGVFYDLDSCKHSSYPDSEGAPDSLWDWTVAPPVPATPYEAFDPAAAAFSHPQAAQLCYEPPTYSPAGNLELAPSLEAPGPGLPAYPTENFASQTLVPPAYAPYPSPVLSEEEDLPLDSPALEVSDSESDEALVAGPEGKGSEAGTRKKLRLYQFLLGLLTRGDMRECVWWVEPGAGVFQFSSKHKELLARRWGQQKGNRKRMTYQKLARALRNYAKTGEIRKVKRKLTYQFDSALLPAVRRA
Sequence of CRX (O43186 whole entry): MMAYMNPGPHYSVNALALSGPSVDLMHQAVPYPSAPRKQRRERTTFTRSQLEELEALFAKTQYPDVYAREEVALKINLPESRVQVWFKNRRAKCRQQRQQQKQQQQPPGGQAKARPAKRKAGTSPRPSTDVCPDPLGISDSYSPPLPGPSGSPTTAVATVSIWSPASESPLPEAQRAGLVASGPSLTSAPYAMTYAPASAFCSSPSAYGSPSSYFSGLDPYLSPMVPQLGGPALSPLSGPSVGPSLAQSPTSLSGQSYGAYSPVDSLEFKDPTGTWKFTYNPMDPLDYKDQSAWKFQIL
Sequence of HSF1 (Q00613 whole entry): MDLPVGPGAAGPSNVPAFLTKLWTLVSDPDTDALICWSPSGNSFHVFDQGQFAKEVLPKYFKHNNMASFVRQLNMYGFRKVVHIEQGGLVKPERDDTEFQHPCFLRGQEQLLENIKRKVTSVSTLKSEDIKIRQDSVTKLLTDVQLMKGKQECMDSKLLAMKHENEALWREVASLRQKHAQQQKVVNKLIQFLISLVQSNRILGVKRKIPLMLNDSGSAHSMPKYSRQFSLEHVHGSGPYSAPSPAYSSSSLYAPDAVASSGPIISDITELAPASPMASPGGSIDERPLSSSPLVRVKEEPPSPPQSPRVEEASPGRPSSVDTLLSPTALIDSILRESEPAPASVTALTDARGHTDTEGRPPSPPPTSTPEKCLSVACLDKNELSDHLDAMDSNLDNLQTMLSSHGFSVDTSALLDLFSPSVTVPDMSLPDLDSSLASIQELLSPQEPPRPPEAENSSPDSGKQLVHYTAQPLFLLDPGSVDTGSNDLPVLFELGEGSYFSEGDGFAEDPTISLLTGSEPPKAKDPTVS
Sequence of ETV5 (P41161 whole entry): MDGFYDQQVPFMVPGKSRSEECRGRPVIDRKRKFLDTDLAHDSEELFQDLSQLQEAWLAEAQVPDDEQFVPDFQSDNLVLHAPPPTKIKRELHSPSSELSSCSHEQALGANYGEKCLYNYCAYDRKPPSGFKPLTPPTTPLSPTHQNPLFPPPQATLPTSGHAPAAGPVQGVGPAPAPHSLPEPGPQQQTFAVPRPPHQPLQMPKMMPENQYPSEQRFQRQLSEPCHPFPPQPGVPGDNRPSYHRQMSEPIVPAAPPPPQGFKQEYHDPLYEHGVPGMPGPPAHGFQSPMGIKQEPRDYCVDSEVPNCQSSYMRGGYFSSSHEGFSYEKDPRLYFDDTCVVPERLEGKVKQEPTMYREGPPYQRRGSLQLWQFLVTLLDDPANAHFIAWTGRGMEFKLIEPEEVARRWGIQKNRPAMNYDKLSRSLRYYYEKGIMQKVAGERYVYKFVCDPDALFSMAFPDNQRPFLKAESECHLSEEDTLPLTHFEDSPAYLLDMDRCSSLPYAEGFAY

For AAGCTA, the binding signal was 1.16 fold enrichment (6-mer frequency, TF over GST control) with FLI1; 1.13 fold enrichment (6-mer frequency, TF over GST control) in the test with ELK1; 1.08 fold enrichment (6-mer frequency, TF over GST control) with GABPA; 1.13 fold enrichment (6-mer frequency, TF over GST control) with ERG; 1.11 fold enrichment (6-mer frequency, TF over GST control) with ELF1; 1.19 fold enrichment (6-mer frequency, TF over GST control) with EHF. Further, the binding signal with SPI1 was 1.04 fold enrichment (6-mer frequency, TF over GST control); with SPIB it was 1.2 fold enrichment (6-mer frequency, TF over GST control); in the test with ELK3 it was 1.21 fold enrichment (6-mer frequency, TF over GST control); in the test with FEV, 1.13 fold enrichment (6-mer frequency, TF over GST control); with ETV5, 1.17 fold enrichment (6-mer frequency, TF over GST control); with HSF1 it was 1.29 fold enrichment (6-mer frequency, TF over GST control). The binding signal is 1.13 fold enrichment (6-mer frequency, TF over GST control) with SPIC; 1.2 fold enrichment (6-mer frequency, TF over GST control) with ELF4; 1.17 fold enrichment (6-mer frequency, TF over GST control) with ELK4; 1.12 fold enrichment (6-mer frequency, TF over GST control) in the test with ETV2; 1.2 fold enrichment (6-mer frequency, TF over GST control) with ELF3; 1.58 fold enrichment (6-mer frequency, TF over GST control) in the test with CRX. For the same sequence, in the test with ETV1, the binding signal was 1.17 fold enrichment (6-mer frequency, TF over GST control).
